LmPK inhibitor: blocks Leishmania mexicana pyruvate kinase activity. Q27686. Potency, µM (doses to about 57.5 µM), hits mostly inhibitors. AID 1721. 0.37% of 290,000 active. purified LmPK, Kinase-Glo ATP luminescence, 1 h
Target sequence (Q27686 whole entry, looked up): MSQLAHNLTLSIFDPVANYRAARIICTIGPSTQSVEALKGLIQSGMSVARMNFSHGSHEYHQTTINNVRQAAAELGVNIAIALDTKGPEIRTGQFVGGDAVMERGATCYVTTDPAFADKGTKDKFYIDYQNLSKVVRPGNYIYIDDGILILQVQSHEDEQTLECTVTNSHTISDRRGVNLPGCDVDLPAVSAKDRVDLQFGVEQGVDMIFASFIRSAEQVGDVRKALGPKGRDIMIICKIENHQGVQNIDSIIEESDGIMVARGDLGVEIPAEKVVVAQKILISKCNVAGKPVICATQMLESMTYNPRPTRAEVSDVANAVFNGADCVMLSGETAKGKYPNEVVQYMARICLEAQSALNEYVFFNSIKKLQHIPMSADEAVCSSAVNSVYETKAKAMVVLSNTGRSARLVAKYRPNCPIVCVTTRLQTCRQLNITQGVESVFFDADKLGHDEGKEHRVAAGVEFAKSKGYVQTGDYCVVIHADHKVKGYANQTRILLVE
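Screened at intermediate enzyme activity to detect both inhibitors and activators: LmPK at 0.1 nM, with a 0.5 nM enzyme column as activation reference. PEP 0.5 mM, ADP 0.1 mM; ATP detected by luminescence after 1 h.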
NS1 function inh: blocks influenza NS1 protein function | AID 2326 | 0.4% of 270,000 active | Potency, µM (highest dose often 46.1 µM); calls by dose curve; further: actives are rising curves; nearly all actives have a fitted effect of over 50% in size
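In this qHTS, NS1 from influenza A is expressed in budding yeast, where it slows growth. Cells are switched from glucose to 2% galactose medium (pH 6.0, -URA), treated with compound, and growth recovery is read at OD600.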
TbPYK inhibitor: T. brucei pyruvate kinase inhibition | Potency, µM (titrated, usually from 76.8 µM), hits mostly inhibitors | TbPYK enzyme, Kinase-Glo Plus ATP luminescence, 45 min | 0.12% of 410,000 active; further: nearly all actives have a fitted effect of over 50% in size
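Luminescent Kinase-Glo Plus end-point after 45 min room-temperature reaction of T. brucei pyruvate kinase started with 130 uM ADP (final). Buffer TEA 50 mM pH 7.2 with KCl, MgCl2, BSA, Tween-20; titration-based qHTS with fitted concentration-effect curves.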
SARS PLP yeast: SARS-CoV PLP inhibition in yeast; S. cerevisiae expressing SARS-CoV PLpro, growth rescue; Potency, µM (titrated, usually from 32.9 µM), hits mostly activators; 0.19% of 330,000 active; AID 485353; calls by dose curve; further: nearly all actives have a fitted effect of over 55% in size
Sm TGR block: blocks Schistosoma mansoni thioredoxin glutathione reductase. purified TGR, DTNB reduction, TNB absorbance 405 nm. Potency, µM (doses to about 114 µM), usual class: inhibitors. 3% of 360,000 active. AID 485364; further: nearly all actives have a fitted effect of over 60% in size
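TGR 20 nM + NADPH 100 uM (dispensed conc.), cpd preinc 15 min RT; start with NADPH (500 uM addition) then DTNB (15 mM addition). Kinetic TNB absorbance, 405 nm filter. Four-parameter Hill fit across titration.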
RE007 growth inh: less growth of the S. pombe RE007 Vpr strain; S. pombe RE007 Vpr strain, BacTiter-Glo ATP luminescence, 24 h; Potency, µM (doses to about 92.2 µM), most hits filed as inhibitors; 0.21% of 360,000 active; AID 651644; active means well fitted falling curve with a large enough effect; inconclusive means small, poorly fitted or top-dose-only effect; inactive means no such curve, though single readings can be large or run the other way; further: nearly all actives have a fitted effect of over 50% in size
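Fission yeast strain RE007, carrying one chromosomally integrated HIV-1 vpr copy, was seeded at OD 0.01 in PMG+AL medium with 23 nL pinned compound. After 24 h at 30 °C and 99% humidity, viability was read by BacTiter-Glo luminescence.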
Each line names hits and unclear results; the compound was inactive in the other large screens. Sampled rows, rich in hits. Any-hit rate of the full collection: about 3.3%. Unless noted, the call rests on the fitted dose curve; in most records, active means well fitted curve in the direction sought with a large enough effect; inconclusive means small, poorly fitted or top-dose-only effect, or another doubt; inactive means no such curve, though single readings can be large; an effect the other way counts as inactive or inconclusive.

COc1ccc(-c2n[nH]c(=S)n2Cc2ccco2)cc1	LmPK inhibitor inconclusive, TbPYK inhibitor inconclusive, Sm TGR block inconclusive
CCOC(=O)C(C)Sc1nc(-c2ccco2)cc(C(F)(F)F)c1C#N (stereo unspecified)	Sm TGR block 22.4µM
CC1(OC(=O)CCc2ccccc2)C(=O)C=C2C=C3CCCN3C=C2C1=O (stereo unspecified)	Sm TGR block 35µM
CCOC(=O)COc1nc(-c2ccco2)cc(-c2ccco2)c1C#N	Sm TGR block 31.6µM
COc1ccc(CSCCc2n[nH]c(=S)n2-c2ccccc2)cc1	TbPYK inhibitor 3.16µM
N/C(=N\N=C\c1ccc(Br)o1)c1nonc1N	Sm TGR block 40µM
O=S(=O)(O)c1ccc(NN(c2c(O)ccc3ccccc23)S(=O)(=O)O)cc1	none (no result: LmPK inhibitor, TbPYK inhibitor, SARS PLP yeast, Sm TGR block, RE007 growth inh)
Cc1ccc2c(c1)Cc1nc3ccccc3nc1-2	LmPK inhibitor 18µM, TbPYK inhibitor inconclusive, RE007 growth inh inconclusive (no result: NS1 function inh)
O=C(CCCCn1c(=O)c2ccccc2n(CC(=O)Nc2cccc(F)c2)c1=O)NCCc1ccccc1	none (no result: LmPK inhibitor, NS1 function inh, SARS PLP yeast, RE007 growth inh)
COc1ccc(CCNC(=O)c2ccc3c(c2)N(Cc2ccc(F)cc2)C(=O)CS3)cc1OC	none (no result: LmPK inhibitor, NS1 function inh, SARS PLP yeast, RE007 growth inh)
COc1ccc(C2/C(=C(/O)c3ccc(C)cc3)C(=O)C(=O)N2CCCN2CCOCC2)cc1 (stereo unspecified)	Sm TGR block 44.7µM
O=C(CC(=O)Nc1ccccc1[N+](=O)[O-])Nc1ccccc1[N+](=O)[O-]	Sm TGR block 89.1µM
Cn1c(=O)[nH]c(=O)c2c1[nH]c(=S)n2CCCc1ccccc1	TbPYK inhibitor inconclusive
C#CCNc1ccncc1S(=O)(=O)NC(=O)NC(C)C	Sm TGR block 22.4µM
CC1CCn2c(nc3cc(C(=O)NCc4ccccc4)ccc32)C1 (stereo unspecified)	none (no result: LmPK inhibitor, NS1 function inh, SARS PLP yeast, RE007 growth inh)
Cc1cccc(/C(N)=N/OC(=O)c2ccc(Cl)cc2Cl)c1	LmPK inhibitor 7.94µM, TbPYK inhibitor inconclusive
COc1ccccc1CNc1cc(-c2ccccc2)nc2nncn12	Sm TGR block 35.5µM (no result: LmPK inhibitor, NS1 function inh, SARS PLP yeast, RE007 growth inh)
c1ccc(N/N=C(\Cc2nc3ccccc3[nH]2)c2ccccc2)cc1	none
O=C(NCc1ccc(F)cc1)C1CCCN(c2ncnc3onc(-c4ccc(F)cc4)c23)C1 (stereo unspecified)	none (no result: LmPK inhibitor, NS1 function inh, SARS PLP yeast, RE007 growth inh)
CCCCN(CCCC)CCNC(=O)c1cc(=O)[nH]c2ccc(S(=O)(=O)N3CCCCCC3)cc12	none (no result: LmPK inhibitor, NS1 function inh, SARS PLP yeast, RE007 growth inh)
COC(=O)c1ccc(C2C(C(=O)c3cc4ccccc4o3)=C(O)C(=O)N2CCCN(C)C)cc1 (stereo unspecified)	Sm TGR block 11µM
C=CCc1ccccc1OCC(O)CNC1CCCC1 (stereo unspecified)	none
CC(=O)Nc1ccc(C(=O)N/N=C/c2ccccc2OCc2ccccc2)cc1	none
O=C(C1=C[C@@H](c2ccc(C(F)(F)F)cc2)C[C@@H](OCc2ccc(CO)cc2)O1)N1CCN(Cc2ccccc2)CC1	Sm TGR block 35.5µM
COC(=O)CN1C(=O)C2(C(C#N)=C(N)Oc3n[nH]c(-c4cccs4)c32)c2ccccc21 (stereo unspecified)	Sm TGR block 50.1µM (no result: SARS PLP yeast)
COC(=O)c1nc(NC(=O)c2cc(OC)c(OC)c(OC)c2)n[nH]1	Sm TGR block 31.6µM
CC1CCc2cc(F)ccc2N1S(=O)(=O)c1ccc(F)cc1 (stereo unspecified)	SARS PLP yeast 8.9µM
CS(=O)(=O)N(CC(=O)NCCSCc1ccccc1)c1ccccc1F	none
C=C(C)CSC1=C(C#N)C(c2ccccc2Cl)CC(=O)N1 (stereo unspecified)	TbPYK inhibitor 12.6µM
COc1ccc2nc3sc(C(=O)N4CCN(c5ccc(F)cc5)CC4)cc3cc2c1	none (no result: LmPK inhibitor, NS1 function inh, SARS PLP yeast, RE007 growth inh)
COC(=O)c1ccc(NC(=O)CC2C(=O)N(c3cccc(C)c3)C(=O)N2C2CCCC2)cc1 (stereo unspecified)	none (no result: LmPK inhibitor, NS1 function inh, SARS PLP yeast, RE007 growth inh)
CN1CCN(S(=O)(=O)c2ccc(NC(=S)NC(=O)c3ccc(Cl)cc3)cc2)CC1	Sm TGR block 22µM
COc1cc(C(=O)Nc2ccncc2)cc(OC)c1OC	none
N/C(=N\N=C\c1cccc(O)c1)c1nonc1N	LmPK inhibitor 11µM, TbPYK inhibitor inconclusive (no result: NS1 function inh)
c1ccc(C2=NN[C@@H]3c4ccccc4-c4ccccc4N3C2)cc1	none (no result: LmPK inhibitor, TbPYK inhibitor, SARS PLP yeast, Sm TGR block, RE007 growth inh)
COCCn1c(C)cc(O)c(C(c2ccccc2OC)N2CCN(c3ccccc3)CC2)c1=O (stereo unspecified)	Sm TGR block 3.5µM (no result: LmPK inhibitor, NS1 function inh, SARS PLP yeast, RE007 growth inh)
COc1ccccc1OCC(=O)N/N=C/C=C/c1ccc([N+](=O)[O-])o1	Sm TGR block 45µM
Cc1[nH]n(-c2ccccc2)c(=O)c1C(c1ccccc1C(=O)O)c1c(C)[nH]n(-c2ccccc2)c1=O	none
CCN1C(=O)C2(C(C#N)=C(N)Oc3n[nH]c(-c4ccccc4)c32)c2ccccc21 (stereo unspecified)	none
O=C1C2C3C=CC(C3=C3CCCCC3)C2C(=O)N1Cc1ccccc1 (stereo unspecified)	Sm TGR block 17.8µM, RE007 growth inh inconclusive
Cc1cc(C)c2c(=O)cc(C(=O)Nc3sc4c(c3C#N)CCCC4)oc2c1	none (no result: LmPK inhibitor, NS1 function inh, SARS PLP yeast, RE007 growth inh)
O=C(OCc1cc(=O)n2nc(C3CC3)sc2n1)c1ccc(NC(=O)c2ccccc2Cl)cc1	none (no result: LmPK inhibitor, NS1 function inh, SARS PLP yeast, RE007 growth inh)
COc1ccc(/C(O)=C2/C(=O)C(=O)N(CCN3CCOCC3)C2c2ccccn2)cc1 (stereo unspecified)	Sm TGR block 22.4µM
CC1Cc2cc(S(=O)(=O)NCc3ccccc3Cl)ccc2N1C(=O)C1CCC1 (stereo unspecified)	none (no result: LmPK inhibitor, NS1 function inh, SARS PLP yeast, RE007 growth inh)
O=S(=O)(c1ccc(Cl)c(NC(=S)Nc2ccccc2N2CCOCC2)c1)N1CCOCC1	Sm TGR block 35µM
Cc1ccc(C)n1-c1ccc(-c2ccnc(N)n2)cc1	Sm TGR block 25µM (no result: NS1 function inh)
O=C(NCc1ccccc1Cl)c1nnc(Cc2ccc(Cl)cc2)o1	none (no result: LmPK inhibitor, NS1 function inh, SARS PLP yeast, RE007 growth inh)
O=C(NCCOCCn1c(=O)oc2ccccc21)Nc1ccc(Cl)cc1	none (no result: LmPK inhibitor, NS1 function inh, SARS PLP yeast, RE007 growth inh)
Cc1csc(CN(C)C(=O)CC2C(=O)NCCN2Cc2ccc(F)cc2Cl)n1 (stereo unspecified)	Sm TGR block 13µM
C=CCN1C(=O)/C(=C\c2ccc(N3CCOCC3)o2)C(=O)NC1=S	TbPYK inhibitor inconclusive, Sm TGR block 50µM (no result: RE007 growth inh)
O=C1C2C3C=CC(C4CC34)C2C(=O)N1Cc1ccccc1 (stereo unspecified)	none
C#Cc1ccc([C@H]2C=C(C(=O)O)O[C@@H](OCc3ccc(CO)cc3)C2)cc1	Sm TGR block 35.5µM
Cc1cccc(NC(=O)Cn2c(=O)n(Cc3ccc4c(c3)OCO4)c(=O)c3ccccc32)c1	none (no result: LmPK inhibitor, NS1 function inh, SARS PLP yeast, RE007 growth inh)
CCOP(=O)(OCC)/C(=N/OC(=O)c1ccc(Cl)cc1Cl)C(N)=O	Sm TGR block 6.31µM
Cc1ccccc1N(CC(=O)NCCSCc1ccco1)S(C)(=O)=O	NS1 function inh inconclusive, Sm TGR block 22µM
